This is a sample that favours compounds with a hit; in the whole collection about 4.8% have one here.
DAX1 inh-1 – DAX1 (NR0B1) inhibitors on StAR promoter, primary screen, cell-based, luminescence, SF-1 (NR5A1), full-length DAX-1; inhibition, % at 6.8 µM; 370,000 compounds, 1.1% hits; HEK293T StAR-luciferase reporter, SF-1/DAX-1 repression relief;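 active means inhibition above the mean over all tested compounds plus 3 SD, cut at about 3.6% in these data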;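 further: higher inhibition means more luminescence from relief of DAX-1 repression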
DAX1 inh-2 – DAX1 (NR0B1) inhibitors, primary screen, cell-based, HEK293, Gal4-DAX1, luciferase luminescence | Nuclear receptor subfamily 0 group B member 1 (Homo sapiens), P51843 | HEK293 Gal4-DAX1 luciferase reporter | inhibition, % at 6.75 µM | 340,000 compounds, 0.99% hits | AID 504766, 2011;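 active means inhibition above the mean over all tested compounds plus 3 SD, cut at about 4.2% in these data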;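 further: inhibition shows as a rise in luminescence from relieved DAX1 repression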
Target sequence (P51843 207-470 limits assumed): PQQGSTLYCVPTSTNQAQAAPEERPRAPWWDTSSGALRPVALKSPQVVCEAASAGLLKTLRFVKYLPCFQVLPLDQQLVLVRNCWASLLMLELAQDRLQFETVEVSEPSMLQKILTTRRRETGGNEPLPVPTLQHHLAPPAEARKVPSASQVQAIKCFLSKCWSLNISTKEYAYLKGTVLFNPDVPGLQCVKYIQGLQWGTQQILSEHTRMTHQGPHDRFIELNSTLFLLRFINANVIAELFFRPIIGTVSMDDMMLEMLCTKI
hgDAF-12 ag – H. glycines DAF-12 receptor agonists, primary screen, cell-based, luminescence, HEK293, GAL4 fusion, UAS-luciferase; 370,000 compounds, 1.8% hits; Nuclear hormone receptor DAF-12 (Heterodera glycines), GAL4 fusion; activation, % at 6.8 µM; HEK293 GAL4-hgDAF12 UAS-luciferase reporter, agonist luminescence; normalized to butyrate control; AID 687014, 2013;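 active means activation above a cutoff set at the mean of all screened compounds plus 3 SD, cut at about 10% in these data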
SMARCA2 activ – SMARCA2 (BRM) function activators, primary screen, cell-based, luminescence, high throughput. MG213 cells, MMTV-luciferase reporter, dexamethasone, overnight. activation, % at 9.1 µM. 370,000 compounds, 1% hits. AID 652017, 2013; in the data active means activation above about 7.8%
hcDAF-12 act – H. contortus DAF-12 nuclear receptor activators, primary screen, cell-based, luminescence, HEK293, lit1-tk-luc reporter. HEK293 hcDAF-12 lit1-tk-luc reporter; 0% DMSO, 100% Δ7-dafachronic acid. activation, % at 6.8 µM. 370,000 compounds, 1.4% hits. AID 652067, 2013;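 active means activation above the mean of all tested compounds plus 3 SD, cut at about 5.5% in these data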
ssDAF-12 act – S. stercoralis DAF-12 nuclear receptor activators, primary screen, cell-based, luminescence, HEK293, GRIP1 co-expression, lit1-tk-luc. Nuclear hormone receptor DAF-12 (Strongyloides stercoralis). HEK293 ssDAF-12/GRIP1 lit1-tk-luc reporter; % of 3 µM dafachronic acid response. activation, % at 6.8 µM. 370,000 compounds, 1% hits. AID 652126, 2013;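 active means activation above the mean over all tested compounds plus 3 SD, cut at about 0.9% in these data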
DAX1 inh confirm – DAX1 (NR0B1) inhibitors relieving SF-1 repression, confirmation, cell-based, luminescence, HEK293T, full-length DAX-1, SF-1 activated StAR promoter | shares compounds with DAX1 inh-1 | HEK293T StAR-promoter luciferase reporter, SF-1/DAX-1 repression | inhibition, % at 6.8 µM | 2,400 compounds, 87% hits | AID 652134, 2013;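 active means inhibition above the average of every tested compound plus 3 SD, cut at about 3.8% in these data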
SF1 mutant ctr – StAR reporter signal changes without DAX1, counter-screen for DAX1 inhibitor project, cell-based, luminescence, AF-2 mutant SF-1, transactivation. shares compounds with DAX1 inh-1. HEK293 StAR-luciferase, SF-1 AF2 mutant. inhibition, % at 6.8 µM. AID 652136, 2013. 2,400 compounds, 78% hits;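 active means inhibition above the mean of all tested compounds plus 3 SD, cut at about 3% in these data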
LXR ag – LXR agonists, Gal4 luciferase reporter, confirmation, counter-screen for hcDAF-12 agonist project, cell-based, luminescence, HEK293, H. contortus campaign. shares compounds with hcDAF-12 act. HEK293 Gal4-LXR tk-luc reporter, 24 h; normalized: DMSO 0%, positive control 100%. activation, % at 6.8 µM. 3,400 tested, under 10 active;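 active means mean percent activation of the reporter above a cutoff set as the average over tested compounds plus their standard deviation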
Target sequence (P55055 whole entry, looked up, the tested form may be a part): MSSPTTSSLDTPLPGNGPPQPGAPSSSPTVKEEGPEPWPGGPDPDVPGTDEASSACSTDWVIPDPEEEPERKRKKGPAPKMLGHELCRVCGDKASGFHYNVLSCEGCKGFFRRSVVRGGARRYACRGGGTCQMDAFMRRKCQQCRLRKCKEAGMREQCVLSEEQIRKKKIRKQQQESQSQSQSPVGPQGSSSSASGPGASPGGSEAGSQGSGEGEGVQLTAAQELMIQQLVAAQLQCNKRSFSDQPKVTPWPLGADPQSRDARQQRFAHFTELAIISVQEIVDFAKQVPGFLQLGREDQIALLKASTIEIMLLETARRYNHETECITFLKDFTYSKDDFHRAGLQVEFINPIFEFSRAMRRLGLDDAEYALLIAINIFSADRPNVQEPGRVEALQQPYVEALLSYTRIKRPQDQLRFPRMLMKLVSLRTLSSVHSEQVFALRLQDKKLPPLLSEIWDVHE
hcDAF12 conf – H. contortus DAF-12 receptor agonists, confirmation, cell-based, luminescence, HEK293, lit1-tk-luc, triplicate | HEK293 hcDAF-12 lit1-tk-luc reporter; % of Δ7-dafachronic acid response | shares compounds with hcDAF-12 act | AID 743032, 2013 | 3,400 compounds, 61% hits | activation, % at 6.8 µM;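 active means mean activation across triplicate tests above the threshold derived from the earlier primary screen, cut at about 5.5% in these data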
Hits are given with their value; i = inactive; nt = no result shown.

SMILES | DAX1 inh-1 | DAX1 inh-2 | hgDAF-12 ag | SMARCA2 activ | hcDAF-12 act | ssDAF-12 act | DAX1 inh confirm | SF1 mutant ctr | LXR ag | hcDAF12 conf
Fc1ccc(-c2cnn3c(-c4cccs4)ccnc23)cc1 | 7.2 | 4.9 | 33 | i | 32 | 3.9 | 18 | 11 | i | 23
CC(C)Oc1cccc(C(=O)Nc2ccc(Br)cc2F)c1 | 6.6 | 4.7 | 17.2 | i | 7.4 | i | 15.2 | 8.4 | i | i
Cc1ccc(-c2nnc(Nc3ccccc3)o2)cc1 | 5.5 | i | i | i | 8.0 | i | 19.0 | 8.6 | i | 6.5
O=C(NS(=O)(=O)Nc1ccc(Cl)cc1)c1c[nH]c2ccccc12 | i | i | i | i | i | i | nt | nt | nt | nt
Cc1c(NC(=O)c2ccc(-c3ccccc3)cc2)cccc1C(=O)O | 6.6 | i | 27.3 | i | 10.6 | i | 15.1 | 7.7 | i | 12.9
Cc1ccc(CSc2nnc(NC(=O)C3COc4ccccc4O3)s2)cc1 (configuration not stated) | i | i | i | i | i | i | nt | nt | nt | nt
Cc1ccc2nc(CSc3nc(C)cc(C)c3C#N)[nH]c2c1 | 5.8 | i | i | i | 17 | 2.0 | 14 | 7.4 | i | 20
O=C(Nc1cccc([N+](=O)[O-])c1)NC1CCCCN(Cc2ccc(Cl)cc2)C1=O (configuration not stated) | i | nt | i | i | i | i | nt | nt | nt | nt
C=CCN=C1NC(c2ccc(F)cc2)C(C(=O)OC)=C(C)N1C (configuration not stated) | i | nt | i | i | i | i | nt | nt | nt | nt
CCc1ccc(NC(=O)c2noc3c2CCC3)cc1 | 5.7 | i | 12 | i | 9.3 | 1.4 | 21 | 7.9 | i | 14
Clc1ccccc1/C=N/NC1=Nc2cccc3cccc1c23 | 4.6 | 4.3 | 18.4 | i | 16.4 | 2.8 | 18.5 | 8.0 | i | 14.5
COc1ccc(OCCSc2ncccn2)cc1 | 4.8 | i | 12.3 | i | 6.9 | i | 11.2 | 7.8 | i | 6.6
CCOC(=O)c1c(C)[nH]c(C)c1S(=O)(=O)NCCc1sccc1C | i | i | i | i | i | i | nt | nt | nt | nt
O=C(/C=C/Nc1ccccc1C(F)(F)F)c1ccco1 | 4.9 | i | 19 | i | 10 | 1.1 | 13 | 8.3 | i | 9.1
O=c1c2c(nc3cc(-c4ccc(F)cc4)[nH]n13)CCCC2 | 5.4 | i | i | i | 6.9 | i | 11 | 3.4 | i | i
Cc1cc(Br)cn2c(Cc3cccc(F)c3)c(-c3ccco3)nc12 | i | nt | i | i | i | i | nt | nt | nt | nt
Cc1ccc(N=C/C(C(=O)C(F)(F)F)=C(\O)c2ccco2)cc1Cl | 5.2 | i | 16.3 | i | 17.8 | 1.4 | 16.3 | 8.7 | i | 10.2
CC(C)(C)c1ccc(Nc2n[nH]c3ccccc23)cc1 | 11 | nt | 28 | i | 13 | 2.9 | 12 | 4.6 | i | 20
COc1ccc(CN=C2NN=C(c3cccc(OC)c3)CS2)cc1 | i | i | i | i | i | i | nt | nt | nt | nt
CCCC1CCC2(CCCN2CCOC(=S)Nc2ccccc2)CC1 (configuration not stated) | nt | nt | i | nt | i | i | nt | nt | nt | nt
O=C(Nc1ccccc1Br)C(=O)N1CCCC1 | i | i | i | i | i | i | nt | nt | nt | nt
CCc1ccc(NC(=O)c2cnn3ccccc23)cc1 | 5.5 | i | i | i | 11.6 | i | 6.1 | i | i | 19.2
COc1ccc(N=Nc2cc(C)ccc2O)cc1 | 5.0 | i | 25.1 | i | 7.1 | i | 15.5 | 6.2 | i | 7.3
Cc1ccnc(NC(=O)c2sc3ccccc3c2Cl)c1 | 8.0 | i | 16.2 | i | 8.7 | i | 6.9 | i | i | 10.0
CCCCNS(=O)(=O)/C=C/c1cc(C)ccc1CNC(=O)OC(C)(C)C | i | nt | i | i | i | i | nt | nt | nt | nt
SMILES | DAX1 inh-1 | DAX1 inh-2 | hgDAF-12 ag | SMARCA2 activ | hcDAF-12 act | ssDAF-12 act | DAX1 inh confirm | SF1 mutant ctr | LXR ag | hcDAF12 conf
Fc1ccc(-c2n[nH]c(=S)n2N=Cc2ccc(-c3ccccc3)cc2)cc1 | i | nt | i | i | i | i | nt | nt | nt | nt
COc1ccc(Cn2cc(CN3[C@@H](CC(C)C)COc4cccc(F)c4S3(=O)=O)nn2)cc1 | i | nt | i | i | i | i | nt | nt | nt | nt
CCOC(=O)Nc1ccc2c(c1)N(C(=O)CCN(C)C)c1ccccc1CC2 | i | i | i | i | i | i | nt | nt | nt | nt
CC(=O)Nc1ccc(NC(=O)CSc2nccn2Cc2ccco2)cc1 | i | i | i | i | i | i | nt | nt | nt | nt
CCCn1c(SCc2nc3ccccc3s2)n[nH]c1=O | 4.8 | i | 11.2 | i | 12.0 | 1.5 | 8.4 | 5.0 | i | 10.8
CC(=O)O[C@H]1CC[C@]2(C)C3CC[C@]4(C)[C@@H]([C@H](C)/C=C/[C@H](C)C(C)C)CC[C@H]4[C@@]34C=C[C@]2(C1)N(C(=O)c1ccccc1)O4 (some centres not stated) | i | nt | i | i | i | i | nt | nt | nt | nt
Cc1csc(NC(=O)c2cncc(Br)c2)n1 | 5.2 | i | 11.5 | i | 6.8 | i | 13.0 | 7.8 | i | i
Nc1[nH]c(C(=O)c2ccccc2)c(-c2ccccc2Br)c1C(=O)c1cccs1 | i | nt | i | i | i | i | nt | nt | nt | nt
NS(=O)(=O)c1ccc(NC(=O)CSc2nnc(-c3cccs3)o2)cc1 | i | nt | i | i | i | i | nt | nt | nt | nt
